Measured values from PMC6212790, “How bacterial xenogeneic silencer rok distinguishes foreign from self DNA in its resident genome”.
The full ranking holds about 33,000 sequences; the median of “e-score” is about -0.038, and the highest 2% start at about 0.33. The sample as a whole holds a higher share of the highest values than the screen did.

Molecular target: T1, GST-Rok-C97-191 (Bacillus subtilis subsp. subtilis str. …, UniProt O34857 97-191)
T1 sequence: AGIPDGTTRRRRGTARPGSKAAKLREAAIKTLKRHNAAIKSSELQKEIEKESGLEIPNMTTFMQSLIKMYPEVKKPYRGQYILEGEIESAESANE
Assay: protein binding microarray; Rok is a gene silencer of Bacillus subtilis; high values mean tight binding
Settings: protein: recombinant; tags: GST (pTH5325, pDEST15-Magic modified); dsDNA, one strand shown
Procedure, shortened: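 Each has a 25-mer constant primer and a 35-mer variable part from a de Bruijn sequence of order 10, covering every non-palindromic 8-mer at least 32 times (palindromic 16). Preference for each 8-mer is given as a rank-based, unitless enrichment score (E-score). Its range runs from 0.5 (most favored) to −0.5 (most disfavored).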

Sequence | binding signal [E-score]
AAAAACTA | 0.426
ATAGTACC | 0.254
ATCTACTA | 0.456
CTAGAAAC | 0.34
GTTATACA | 0.253
ACATATAA | 0.26
GTTATGTA | 0.292
AAAATATG | 0.271
CGTCATAC | 0.0184
ACTACGAT | 0.362
ATTCATCA | 0.0772
ATTTTATC | 0.328
ATCTACGG | 0.0258
CTATATAG | 0.413
ATAGCTAT | 0.402
TACTTATA | 0.331
AACTGCTA | 0.0364
CTTAATAC | 0.0879
CGTAGAAG | 0.0648
CACTGCTA | 0.0112
GCCCATTA | -0.125
CATAATGA | 0.175
TATGTACA | 0.345
CCGGACCG | -0.0456
TTAACTAA | 0.235

Sequence | binding signal [E-score]
TGAATTAA | 0.0945
ATTTCTAA | 0.357
GAGGTATA | 0.243
ATTACTAC | 0.407
GAAATCTC | 0.209
AAACATTC | 0.0952
ATAAAGGC | 0.052
GTGGTAGA | 0.433
ATATTCTA | 0.408
CTATACCA | 0.201
CTAGATAC | 0.204
GAAGATAA | 0.224
TTAGTAAA | 0.21
AAAAATAG | 0.2
ATGGTGAA | 0.0706
GTACATAC | 0.172
GTCATCAA | -0.132
AAATGCCC | 0.00515
AACATCGA | 0.134
AGTCTGGG | -7.1e-05
GAGCCTAC | -0.193
CTACATAG | 0.152
ACGTTCGG | 0.0487
CCAGTTGA | -0.091
GTACTATA | 0.436

Sequence | binding signal [E-score]
GTCGCCTA | -0.125
ATTTAAAA | -0.0263
GTAGCTAC | 0.428
CGTCTGAA | -0.0845
CACTACTC | -0.0277
ATTCACTA | 0.174
AATGTAAC | 0.166
ATGTACTA | 0.376
AATTACAT | 0.339
CCTAAATC | -0.11
ACTTATAA | 0.338
GATAAGCA | 0.0731
CATATACA | 0.22
CTAAATTA | 0.141
CTACTGAA | 0.098
AGCTAGTC | 0.104
AAGTATAA | 0.187
AGTTACAG | 0.193
TGCCAACA | 0.0271
CTGGCGAC | -0.196
CTTATGTA | 0.0579
GCTAACTA | 0.324
AATATCGT | 0.204
CGATACAC | 0.155
ATGTGCCA | -0.163

Sequence | binding signal [E-score]
AACCAGCA | 0.0878
GAGTACTA | 0.0418
CAGCCCTG | -0.157
ACTAGTCT | 0.215
GAGTAGAA | 0.279
CTAATCTA | 0.348
ACAGTAGA | 0.364
AAGGGCAG | -0.195
CTACCTAG | 0.243
CTATAATA | 0.34
ATAGTTCA | 0.265
CATATACC | 0.222
TATATGGA | 0.343
ACTATACG | 0.0223
AAACTATT | 0.448
CAAATTTA | 0.31
ATATAGCC | 0.135
GAAAGATA | 0.329
ATTCCGGC | 0.0407
GCCTACTA | 0.229
GATAAGAA | 0.0314
ATAATAAG | 0.331
CCAACTCG | -0.0471
AAACCACC | -0.1
ACACTGGT | 0.0216

Sequence | binding signal [E-score]
AAGTAGAT | 0.407
CAAGGTAA | 0.166
AAGTAATA | 0.29
ATTATATA | 0.446
AATATTCG | 0.307
AAAAGCAA | 0.148
AACAACTT | 0.144
GAAGCGTC | -0.188
GCAGATTA | 0.028
CATGTCCG | 0.0905
TAATACTA | 0.401
AAATCTGT | 0.141
ACATTCCC | -0.0621
AGATGTAT | 0.264
AGCGTTTG | 0.0655
CTGACAAG | -0.143
GTAGAAAA | 0.384
ACGACCTA | 0.00188
TAAAACTA | 0.334
GTAGAAAC | 0.435
ATTATTAA | 0.199
ATAAATAA | 0.269
CGCTAGAC | 0.00486
ATTAACTC | 0.124
ATATTCTC | 0.327

Sequence | binding signal [E-score]
ATGGTAGC | 0.35
GTGCAGTA | 0.196
TAGTTTAA | 0.345
CCTAATAA | -0.00276
CAAATCTC | 0.0537
AGTAAAAT | 0.329
ATATTTTG | 0.237
AATTAATA | 0.305
CCATTAAA | -0.149
GCTTTCTA | 0.319
TCACTAGA | 0.155
TAACAATA | 0.292
GCTTTCAA | -0.116
GACAGGCA | -0.106
ATTCGCCC | -0.192
GCTACATA | 0.315
AACAAGTA | 0.371
AATTATAG | 0.303
CATCTACC | 0.222
CATGACTC | 0.0199
CCTACTAA | 0.101
ACTTATAT | 0.29
AATTCTAA | 0.286
CGTGCAGC | -0.0438
ATATCGTA | 0.263

Sequence | binding signal [E-score]
ATGGTCAA | 0.137
CGACTTGA | 0.0696
CAGGTAGA | 0.223
CGTTTATC | 0.231
GTTTGTTA | 0.13
AGCTGAAC | -0.0772
AACTAGTG | 0.376
AACATCCG | 0.0335
GAAATTGC | 0.239
TAATTTAA | 0.396
GGATATAC | 0.288
AATTTTAG | 0.259
ATCGTTTG | -0.0549
GTTGGCTA | 0.0528
AATCCGAA | 0.0539
CGTATTTA | 0.318
GAAAGTAA | 0.226
ATTACTCG | 0.198
AAGTAAGT | 0.263
ACATTCGA | 0.071
CTTTATAC | 0.227
AAGGTCTA | -0.133
AATAAATA | 0.258
ATCTATCG | 0.313
TCAAGGAA | -0.0876

Sequence | binding signal [E-score]
GCTAACAC | -0.0971
ACGTTGAT | 0.0039
GCGATATA | 0.282
GTAGTAAA | 0.338
CTGCGTAC | -0.112
TATTTCCA | 0.228
GTGCTAGA | 0.197
TAACTAGA | 0.247
ATGACCTG | -0.0486
GGAATCTA | 0.339
ACGTAGAT | 0.219
GCGAGTTA | 0.0475
CAATAGTG | 0.236
TTAAAAAA | -0.0566
AGATATTA | 0.356
ACTATATC | 0.284
GACTTTAC | -0.0515
TTCCTCAA | 0.041
ACATCGAG | 0.0748
GATAAATA | 0.323
CCCTTGAC | -0.132
ATACTTAA | 0.00261
AGTTTCTA | 0.389
GACCGGGA | -0.0628
AGCTTTCG | -0.16

Sequence | binding signal [E-score]
GAAATGGC | -0.16
ACATTACT | 0.263
ATTTATAA | 0.294
CAAGCTAG | 0.137
ACAAGGAG | -0.167
CTTTCTAC | 0.447
AGTAATTA | 0.376
TCACTACA | -0.0801
GGCTATAC | -0.00424
GGCGACTA | -0.103
ATATATCA | 0.396
CCTAATTC | 0.115
CAAATCTA | 0.354
TACTAGCA | 0.256
CCCATATC | -0.0677
GAACGACC | -0.143
CGCTTTGA | -0.0415
AGATTGTG | 0.09
GTGCGGGA | -0.196
